Experimental findings from PubChem BioAssay AID602393 (Broad Institute, 2012) are described below.

Among all 350,000 compounds or so, about 7,000 (2%) were called active. Rule as the data show it: active = activation above about 40%; inconclusive = no clear call, values can overlap the other calls; inactive = below that. The full list was thinned out, with actives kept by preference.

A short description of this experiment: raisers of Bmi1 knock-in reporter signal – mouse ES cells, Bmi1 luciferase knock-in, single point, esBAF inhibitor project, primary screen (AID 602393).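 Also: 0% = median of the plate's neutral control wells and 100% = double that signal; a rise in the Bmi1 reporter signal indicates esBAF inhibition.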 The note with it: 24 h, at 12.5 µM, active compounds read high, 100% = twice the neutral-well signal.
`O=C(NCCOc1ccccc1)c1ccccc1F`: the reporter increase was -7.45% (inactive). Turning to `CCCC(=O)Nc1ccc2c(c1)C(=O)N(C)[C@H]1CC[C@@H](CC(=O)NCc3cccc(F)c3)O[C@H]1CO2`, the reporter increase was 11.9% (inactive). For `N/C(=N\OC(=O)/C=C/c1ccccc1)c1ccc(Br)cc1`, the reporter increase is 23.9% (active).

For `O=C(C[C@@H]1C=C[C@@H](NC(=O)c2ccc3c(c2)OCO3)[C@H](CO)O1)NC1Cc2ccccc2C1`, the reporter increase was 4.12% (inactive).

On to `COc1ccccc1/C=C/C(=O)NC(=S)N1CCOCC1`, for which the reporter increase is 44.4% (active). On to `O=C(Oc1ccc([N+](=O)[O-])cc1)c1ccc2ccccc2n1`, for which the reporter increase was 0.987% (inactive). `O=C(C[C@@H]1C[C@H]2c3cc(NS(=O)(=O)c4ccc(F)cc4)ccc3O[C@H]2[C@@H](CO)O1)NCc1ccccc1F`: the reporter increase was 12.4% (inactive). With `CN(C)c1ccc(CNC23CN4CN(CN(C4)C2)C3)cc1`, the reporter increase is 2.1% (inactive). With `O=C(CCN1CCCCC1)N[C@@H]1C=C[C@@H](CC(=O)N2CCC(Cc3ccccc3)CC2)O[C@H]1CO`, the reporter increase is 9.59% (inactive). For the compound `O=C(Nc1nnc(-c2ccc(Cl)cc2)o1)c1ccccc1Br`, the reporter increase is 17.7% (inactive).

Regarding `O=C(C1CCC1)N1C[C@@H]2[C@H](c3ccccc31)[C@H](CO)N2C(=O)c1ccccc1`, the reporter increase is -1.2% (inactive). Under `COc1ccc(/C(C)=N/NC(=O)c2ccc3nc[nH]c3c2)cc1` stands -4.25% (inactive). Under `COc1ccc(C(=O)NC(=S)NC2CCCCC2)cc1` stands 53.2% (active); under `O=C(Cc1ccc(Cl)cc1)c1ccccc1`, 61.9% (active).

Turning to `CCCCSc1nnc(-c2ccc(C)cc2)o1`, the reporter increase is 17.9% (inactive). Take `O=C(CSc1nc2ccccc2[nH]1)c1cccs1`: the reporter increase is 79.4% (active). Regarding `CCCNC(=O)NC[C@H]1[C@H](c2ccc(C3=CCCCC3)cc2)[C@H](CO)N1C(C)=O`, the reporter increase was -2.67% (inactive). On to `Cc1noc(C)c1NC(=O)Nc1ccc2c(c1)C(=O)N([C@H](C)CO)C[C@H](C)[C@H](CN(C)Cc1ccc(C(=O)O)cc1)OCCCC[C@H](C)O2`, for which the reporter increase is -3.6% (inactive). `c1ccc(CCN2CN=C(Nc3nc4ccccc4o3)NC2)cc1`: the reporter increase was 45.9% (active). Consider `CCc1c(C)c2ccc(OC3CCCCC3=O)cc2oc1=O` (stereo not drawn), for which the reporter increase is 65.6% (active).

Turning to `CCOc1ccc2cc(C#N)c(SCC(=O)OC)nc2c1`, the reporter increase is 66.4% (active). Under `COC(=O)C[C@@H]1CC[C@@H]2[C@H](COc3ccc(NC(=O)c4ccccc4OC)cc3C(=O)N2C)O1` stands -4.7% (inactive); under `CCC(=O)Nc1ccc2c(c1)OC[C@H](C)N(Cc1ccccc1OC)C[C@@H](C)[C@@H](OC)CN(C)C2=O`, 4.11% (inactive); under `CCC(=O)N1C[C@@H](C)[C@H](OC)CN(C)C(=O)c2ccc(NC(=O)Nc3ccccc3)cc2OC[C@@H]1C`, -0.74% (inactive).

As for `Cc1nc2ccc(C(=O)N/N=C/c3ccc(O)cc3)cc2[nH]1`, the reporter increase was -6.33% (inactive). Under `O=C(NNC(=O)c1csc(-c2cccnc2)n1)Nc1ccc(Cl)cc1` stands 0.726% (inactive). Turning to `COc1ccc(CN2C(=O)C(C)S/C2=N/N=C/c2ccco2)cc1` (stereo not drawn), the reporter increase is 70.2% (active).

Take `COc1ccc(C(C)(O)c2nc(-c3cc(F)cc(F)c3)cs2)cc1` (stereo not drawn): the reporter increase was -4.23% (inactive). With `O=C(Nc1ccc(Sc2ccc(Br)cc2)cc1)c1ccco1`, the reporter increase was 30.7% (inactive). `Cc1noc(C)c1S(=O)(=O)N(C)C[C@H]1Oc2ccc(NC(=O)Cc3ccccc3)cc2CC(=O)N([C@@H](C)CO)C[C@H]1C`: the reporter increase is 6.49% (inactive). Regarding `Cc1ccccc1C(=O)Nc1ccccc1NC(=O)c1ccccc1C`, the reporter increase is -2.73% (inactive). As for `O=C(c1cccs1)N1CCCC(c2nc(-c3ccc(F)cc3)no2)C1` (stereo not drawn), the reporter increase was 51.6% (active). Take `CC(OC(=O)c1cc2ccccc2[nH]1)C(=O)N(C)c1ccccc1` (stereo not drawn): the reporter increase was 7.66% (inactive).

`Cc1ccc(S(=O)(=O)Nc2ccc3c(c2)C(=O)N([C@H](C)CO)C[C@@H](C)[C@H](CN(C)S(=O)(=O)c2cccs2)OCCCC[C@@H](C)O3)cc1`: the reporter increase is 5.34% (inactive). Under `O=C(NCCNc1ccc([N+](=O)[O-])cc1Cl)c1ccccc1F` stands 7.96% (inactive); under `CCc1cc2c(=O)c(-c3ccon3)c(N)oc2cc1OC`, 50.4% (active). Under `C/C=C/c1cnc2c(c1)C(=O)N([C@H](C)CO)C[C@@H](C)[C@H](CN(C)Cc1cccc(C(=O)O)c1)O2` stands -4.01% (inactive); under `Cc1ccc(C(=O)NC(=S)Nc2ccccc2C)cc1`, 69.2% (active). On to `N#C[C@H]1[C@@H](c2ccc(-c3ccccc3F)cc2)[C@H](CO)N1C(=O)c1ccccn1`, for which the reporter increase is -5.75% (inactive).

With `O=C(COC(=O)c1ccccc1)c1ccc2c(c1)OCCO2`, the reporter increase is 1.23% (inactive). Under `Cc1cc(/C=C2/SC(=O)N(CC(=O)OC(C)C)C2=O)c(C)n1C` stands 83.5% (active). In the case of `CO[C@@H]1CN(C)C(=O)c2cc(NC(=O)C3CCCC3)ccc2OC[C@@H](C)N(Cc2ccc(F)cc2)C[C@H]1C`, the reporter increase was 8.36% (inactive).

Consider `NS(=O)(=O)c1ccc(NS(=O)(=O)/C=C/c2ccccc2)cc1`, for which the reporter increase was -2.76% (inactive). Turning to `CN(C(=O)COC(=O)c1cc(=O)[nH]c2ccccc12)C1CCCCC1`, the reporter increase is 59.3% (active).

`COc1cccc(C(=O)Nc2cc3c(cc2Br)OCCCO3)c1`: the reporter increase is 82% (active). Under `CCCN(C)C[C@H]1OCCCC[C@@H](C)Oc2ccc(NC(=O)CCC(F)(F)F)cc2C(=O)N([C@H](C)CO)C[C@H]1C` stands 3.13% (inactive); under `COc1ccccc1-c1ccc2c(c1)[C@H]1[C@H](CCN1S(=O)(=O)c1ccccc1)[C@@H](CO)N2`, -9.94% (inactive); under `C[C@H](CO)N1C[C@H](C)[C@@H](CN(C)C(=O)Nc2ccccc2)Oc2ncc(C3=CCCC3)cc2C1=O`, 1.19% (inactive).

`CCCNC(=O)N1[C@H](CNC(C)=O)[C@@H](c2ccc(C3=CCCC3)cc2)[C@@H]1CO`: the reporter increase is 2.55% (inactive). Turning to `CCN1CCN(C(=O)CSc2ccc(C)cc2)CC1`, the reporter increase was 31% (inactive). Under `CCOC(=O)C1(Cc2cccc(OC)c2)CCN(C(C)CC(C)(C)O)CC1` (stereo not drawn) stands -4.88% (inactive). For `CCC(=O)N1CCCCN2[C@H](C1)[C@@H](c1ccc(C#CCOC)cc1)[C@@H]2CO`, the reporter increase is 3.27% (inactive).

Take `O=C(Cc1ccccc1)N1C[C@@H]2[C@H](c3ccccc31)[C@@H](CO)N2C(=O)Nc1ccc(F)cc1`: the reporter increase is -2.51% (inactive). Regarding `Cc1ccc2nc(N3C(=O)C(O)=C(C(=O)c4ccco4)C3c3cccc(O)c3)sc2c1` (stereo not drawn), the reporter increase was 43.5% (active). Consider `Cc1ccccc1S(=O)(=O)NCC[C@@H]1CC[C@H](NC(=O)C2CCC2)[C@@H](CO)O1`, for which the reporter increase was -0.558% (inactive). Under `COc1ccc(C(=O)NC(C)CCc2ccccc2)c(OC)c1` (stereo not drawn) stands -1.75% (inactive); under `Cc1ccc(S(=O)(=O)/N=C(/Nc2ccc3[nH]c(=O)[nH]c3c2)c2ccccc2)cc1`, 3.61% (inactive). `Oc1[nH]c2ccc(Br)cc2c1N=Nc1nn[nH]n1`: the reporter increase was 6.07% (inactive). As for `CN(C)CC(=O)Nc1ccc2c(c1)[C@H]1C[C@H](CC(=O)NCc3ccc4c(c3)OCO4)O[C@@H](CO)[C@H]1O2`, the reporter increase was 2.82% (inactive).

Regarding `C[C@@H]1CCCCO[C@H](CN(C)C(=O)CCCN(C)C)[C@H](C)CN([C@H](C)CO)C(=O)c2cc(NC(=O)CCC(F)(F)F)ccc2O1`, the reporter increase is -8.36% (inactive).

`Cc1ccc(S(=O)(=O)Oc2ccc(/C=N/NC(=O)c3ccncc3)cc2)cc1`: the reporter increase was 4.2% (inactive). Take `COc1ccc(-c2nnc(NC(=O)CS(=O)(=O)c3ccc(Cl)cc3)o2)c(OC)c1`: the reporter increase was -8.93% (inactive). Consider `C/C(=C\C(=O)c1cccnc1)Nc1ccc(C)c(C)c1`, for which the reporter increase was 64.2% (active). With `CCC(=O)Nc1ccc2c(c1)C(=O)N(C)C[C@H](OC)[C@H](C)CN(C(=O)C1CCC1)[C@@H](C)CO2`, the reporter increase was -5.69% (inactive).

Regarding `C[C@H]1CN([C@@H](C)CO)C(=O)c2cccc(NS(=O)(=O)c3cccs3)c2O[C@H]1CN(C)C(=O)Nc1ccccc1`, the reporter increase is -1.97% (inactive).

`Cc1ccc(C(=O)Nc2ccc3c(c2)OCO3)cc1S(=O)(=O)N1CCCCC1`: the reporter increase was 57% (active). For `CC(C)C#Cc1ccc2c(c1)O[C@@H](CN(C)C(=O)C1CC1)[C@H](C)CN([C@H](C)CO)S2(=O)=O`, the reporter increase is 3.19% (inactive). `CC(C)NC(=O)N(C)C[C@@H]1OCc2ccccc2-c2c(n(C)c3ccccc23)C(=O)N([C@@H](C)CO)C[C@H]1C`: the reporter increase was -0.481% (inactive). On to `COc1cccc(-c2cn(CC[C@@H]3CC[C@@H](NC(C)=O)[C@@H](CO)O3)nn2)c1`, for which the reporter increase is -4.15% (inactive). On to `Cc1cc2c(=O)n(C)c(SCC(=O)c3cc4ccccc4o3)nc2s1`, for which the reporter increase is -5.28% (inactive).

As to `Cc1cccc(C)c1OCCN1CCOCC1`, the reporter increase is -3.46% (inactive). As to `O=C(COC(=O)c1cc(=O)[nH]c2ccccc12)NCc1cccc(Cl)c1`, the reporter increase is -2.45% (inactive). In the case of `CCC(=O)N1C[C@H]2[C@@H](c3ccccc31)[C@H](CO)N2Cc1ccccc1F`, the reporter increase is -1.5% (inactive).

In the case of `COc1ccc(/C=N/Nc2nc3ccccc3o2)cc1OC`, the reporter increase is 45.9% (active).

For `COc1ccc(NC(=O)Nc2ccc3c(c2)C(=O)N([C@H](C)CO)C[C@H](C)[C@@H](CN(C)Cc2ccccc2)OCCCC[C@H](C)O3)cc1`, the reporter increase is 3.05% (inactive). As for `CO[C@@H](CN(C)S(=O)(=O)c1cccc(Cl)c1)[C@H](C)CN([C@H](C)CO)S(=O)(=O)c1cccc(Cl)c1`, the reporter increase is 6.95% (inactive). Under `Cc1cccc(NC(=O)COc2ccccc2C)n1` stands 44.4% (active). As to `COc1cccc(-c2ccc3c(c2)O[C@@H](CN(C)Cc2ccncc2)[C@H](C)CN([C@H](C)CO)S3(=O)=O)c1`, the reporter increase is 0.833% (inactive). Under `CCC(=O)NC[C@H]1[C@@H](c2ccc(C3=CCCC3)cc2)[C@@H](CO)N1C(=O)C1CC1` stands 0.745% (inactive); under `CO[C@@H]1CN(C)C(=O)c2cc(NC(=O)C3CCOCC3)ccc2OC[C@H](C)N(C)C[C@H]1C`, -1.27% (inactive).

Regarding `O=C(NC1CCCC1)c1cc(-c2ccccc2)on1`, the reporter increase was 18.8% (inactive). Under `O=C(Cn1c(NCCO)nc2ccccc21)c1ccc(Cl)cc1Cl` stands -0.748% (inactive). With `CCc1ccc(C(=O)COC(=O)c2ccco2)cc1`, the reporter increase was 13.9% (inactive). As for `COc1ccc(Nc2oc(-c3ccccc3Cl)nc2C#N)cc1`, the reporter increase is 11.5% (inactive). On to `CCCNC(=O)N1C[C@H]2[C@@H](c3ccccc31)[C@@H](CO)N2C(=O)NCCC`, for which the reporter increase is -2.97% (inactive). Take `Cc1nc2ccc(NC(=O)c3cccc(S(=O)(=O)N4CCOCC4)c3)cc2s1`: the reporter increase is 7.36% (inactive). For `CC(OC(=O)/C=C/c1ccccc1)C(=O)Nc1ccc(C(N)=O)cc1` (stereo not drawn), the reporter increase is -2.08% (inactive). As for `Cc1cc(Cl)c2oc(C(=O)N(C)C(C)c3ccccn3)c(C)c2c1` (stereo not drawn), the reporter increase was 31.4% (inactive).
